Experiments:
Conditions in all cases: concentration: 1 μM, replicates: in singlicate; n = 1
[1] = tested on: TESK1
[2] = tested on: TGFBR1
[3] = tested on: TGFBR2
[4] = tested on: TIE1
[5] = tested on: T1, TIE2
T1 construct: gene TEK

[6] = tested on: TLK1
[7] = tested on: TLK2
[8] = tested on: TNIK
[9] = tested on: TNK1
[10] = tested on: TNK2
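Further: KINOMEscan kinase panel screen.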

SMILES	%Inh [1]	%Inh [2]	%Inh [3]	%Inh [4]	%Inh [5]	%Inh [6]	%Inh [7]	%Inh [8]	%Inh [9]	%Inh [10]
COc1cc(Nc2nccc(N3CCC(NC(=O)Nc4ccc5c(c4)OCO5)C3)n2)cc(OC)c1OC (centres unmarked) [GSK1379766]	22%	22%	0%	42%	0%	0%	0%	0%	20%	9%
Cc1ccc(NC(=O)c2ccnc(N3CCCCC3)c2)cc1-c1ccc(C(=O)NCC2CC2)cc1 [GW775610]	1%	6%	0%	0%	0%	100%	0%	0%	0%	0%
CN1CCN(Cc2ccc(NC(=O)Nc3ccc(N(C)c4ccnc(Nc5ccc(CS(C)(=O)=O)cc5)n4)cc3)cc2)CC1.Cl [GW827654]	0%	25%	81%	96.9%	80%	25%	0%	90.9%	20%	97.7%
CNc1nccc(-c2ccc3c(N)n[nH]c3c2)n1 [GSK2206003]	31%	25%	9%	15%	0%	8%	1%	50%	0%	17%
Nc1ncc(-c2cn[nH]c2)c2scc(-c3ccc4c(c3)CCN4C(=O)Cc3ccccc3)c12 [GSK2593067]	59%	0%	0%	97.4%	83%	0%	0%	69%	45%	79%
Cn1cc(-c2cnc(N)c3c(-c4ccc5c(c4)CCN5C(=O)Cc4ccccc4)csc23)cn1 [GSK2593074]	53%	6%	4%	84%	84%	31%	5%	8%	19%	62%
COC(=O)Nc1nc2ccc(Oc3ccc(CC(=O)Nc4cc(C(F)(F)F)ccc4F)cc3)cc2[nH]1 [GW680903]	17%	17%	0%	94%	36%	14%	0%	0%	0%	17%
CSc1ccc(NC2=C(c3ccc(Cl)cc3)C(=O)NC2=O)cc1 [SB-317658]	20%	38%	23%	42%	17%	8%	18%	0%	41%	0%
Cl.O=C(Nc1ccc(Oc2ccc3[nH]c(NC(=O)c4ccco4)nc3c2)cc1)Nc1cc(C(F)(F)F)ccc1F [GW683134]	36%	0%	0%	100%	99.8%	0%	3%	0%	56%	8%
Cc1cccc(Nc2nc(NCCN)ncc2C(N)=O)c1 [GSK1292139]	0%	0%	0%	0%	0%	18%	17%	89%	0%	0%
O=C(O)C(F)(F)F.O=c1[nH]ccc2nc(N[C@@H]3CCNC3)nc(Nc3cc(Cl)cc(Cl)c3)c12 [GSK2188764]	8%	25%	0%	0%	0%	62%	73%	96.5%	41%	4%
CC(=O)Nc1cn2nc(Oc3cccc(NC(=O)c4cccc(C(F)(F)F)c4)c3)ccc2n1	13%	9%	0%	81%	65%	0%	0%	38%	68%	0%
Nc1ncc(-c2ccc3nccc(-c4ccncc4)c3c2)cc1S(=O)(=O)N1CCCCC1 [GSK1693850]	20%	0%	0%	4%	0%	37%	0%	10%	0%	9%
Cc1ccc(NC(=O)c2cccc(N3CCCCC3)c2)cc1-c1ccc(C(=O)NCC2CC2)cc1 [GSK1917008]	0%	24%	9%	1%	0%	4%	0%	2%	6%	16%
O=C(Nc1n[nH]c2nc(-c3cccc(O)c3)ccc12)C1CC1 [SB-711805]	0%	4%	87%	0%	21%	9%	100%	65%	4%	0%
COc1ccc(C2=C(Nc3cccc(O)c3)C(=O)NC2=O)cc1 [SB-390766]	12%	20%	0%	0%	0%	0%	4%	0%	0%	5%
O=C(Nc1c(F)cccc1F)c1cc(C(=O)c2ccccc2F)c[nH]1 [GSK1326180]	10%	0%	6%	0%	0%	0%	0%	20%	8%	8%
COc1cccc(CC(=O)N2CCc3cc(-c4cn(C)c5ncnc(N)c45)ccc32)c1 [GSK2608899]	21%	0%	6%	82%	42%	15%	0%	81%	0%	0%
CCNc1nccc(-c2c(-c3ccc(F)cc3)ncn2C2CCN(C)CC2)n1	0%	0%	0%	100%	0%	17%	0%	24%	0%	0%
NCCC(NC(=O)c1cc(Br)c(-c2ccnc3[nH]ccc23)s1)c1ccccc1.O=C(O)C(F)(F)F.O=C(O)C(F)(F)F (centres unmarked) [GSK1307810]	6%	3%	0%	73%	0%	23%	0%	52%	0%	9%
COc1cccc(C2=C(Nc3cccc(O)c3)C(=O)NC2=O)c1 [SB-390771]	34%	19%	0%	0%	0%	29%	33%	0%	0%	15%
COC(=O)Nc1nc2cc(Oc3ccc(NC(=O)Nc4cccc(SC)c4)cc3)ccc2[nH]1.Cl [GW697999]	3%	25%	0%	96.5%	93.2%	0%	0%	0%	4%	10%

SMILES	%Inh [1]	%Inh [2]	%Inh [3]	%Inh [4]	%Inh [5]	%Inh [6]	%Inh [7]	%Inh [8]	%Inh [9]	%Inh [10]
CCn1c(-c2nonc2N)nc2c(-c3ccccc3)ncc(OCCCN)c21.O=C(O)C(F)(F)F.O=C(O)C(F)(F)F [GSK260205]	0%	76%	0%	70%	41%	1%	0%	85%	1%	8%
CN(C)CCOc1ccc(-c2cc(-c3ccc(Cl)c(O)c3)c(-c3ccncc3)[nH]2)cc1.Cl.Cl [SB-684387]	19%	54%	75%	4%	39%	16%	7%	33%	28%	15%
CCNC(=O)/C=C/c1n[nH]c2cc(Sc3ccccc3C(=O)NC)ccc12	10%	5%	0%	59%	20%	12%	0%	57%	67%	27%
Cc1cc(-c2ccnc(Nc3cccc(C#N)c3)n2)cc(C)c1O [GSK1440913]	47%	0%	0%	74%	0%	16%	0%	68%	0%	18%
CN(c1ccc(NC(=O)N2CCN(CCCN3CCOCC3)CC2)cc1)c1ccnc(Nc2ccc(CS(C)(=O)=O)cc2)n1.Cl [GW830899]	9%	6%	59%	0%	16%	2%	0%	15%	41%	12%
CCn1cnc2c(NCc3ccccc3)ncnc21 [SKF-96418]	15%	25%	0%	0%	0%	0%	1%	0%	2%	0%
Fc1cc(Cl)ccc1Nc1ccnc2cc(-c3ccc(CN4CCSCC4)o3)ccc12 [GW560106]	17%	0%	71%	1%	6%	0%	0%	47%	87%	75%
COc1ccc(C)c(Nc2ccnc(Nc3ccc(-c4cnc[nH]4)cc3)n2)c1.Cl [GW784041]	21%	39%	34%	0%	36%	0%	0%	9%	44%	36%
COc1cc(Nc2ccnc3cc(-c4ccncc4)ccc23)cc(OC)c1OC.Cl [GW494610]	73%	63%	59%	19%	15%	0%	0%	89%	40%	28%
Nc1ncnc2scc(-c3ccc(NC(=O)Cc4cc(F)ccc4F)cc3)c12.O=C(O)C(F)(F)F [SB-731254-M]	51%	4%	20%	98.7%	77%	11%	1%	27%	44%	2%
Cc1cc(-c2c(-c3ccc(F)cc3)ncn2CCCN2CCOCC2)nc(N)n1 [SB-222517]	14%	0%	0%	27%	20%	0%	34%	0%	26%	0%
CC(C)NCC(Cc1ccccc1)NC(=O)c1cc(Br)c(-c2ccnc3[nH]ccc23)s1.Cl.Cl (centres unmarked) [GSK1383281]	47%	1%	0%	69%	0%	8%	13%	5%	0%	0%
Cl.Cl.NCC(NC(=O)c1cc(-c2cccnc2)c(-c2ccnc3[nH]ccc23)s1)c1ccccc1 (centres unmarked) [GSK1323434]	19%	22%	27%	19%	0%	14%	0%	77%	0%	16%
Cn1cc(-c2ccc3c(c2)CCN3C(=O)Cc2cc(F)cc(F)c2F)c2c(N)ncnc21 [GSK2634140]	22%	10%	0%	76%	52%	3%	0%	5%	8%	7%
O=C(Nc1n[nH]c2nc(-c3ccccc3O)ccc12)C1CC1 [SB-711880]	0%	0%	0%	16%	0%	22%	0%	79%	20%	0%
O=C(Nc1n[nH]c2nc(-c3ccccc3)ccc12)C1CC1 [SB-708999]	17%	0%	0%	15%	3%	0%	0%	79%	0%	2%
CC(C)(C)c1ccc(C(=O)Nc2cn3cc(-n4ccnc4)ccc3n2)cc1	0%	0%	0%	3%	17%	4%	0%	2%	0%	0%
CN(C)CCNS(=O)(=O)c1ccc(-c2ccnc3[nH]ccc23)cc1 [GSK977620]	74%	0%	0%	32%	0%	7%	7%	0%	0%	7%
Cc1ccc(NC(=O)c2ccc(Cl)c(Cl)c2)cc1-c1ccc(C(=O)Nc2ccncc2)cc1 [GSK1398460]	29%	0%	0%	0%	0%	8%	6%	0%	29%	19%
CN(c1ccc(F)c(NC(=O)c2cccc(OC(C)(C)C#N)c2Cl)c1)c1ccc2nc(NC(=O)C3CC3)sc2n1	6%	3%	0%	67%	0%	2%	0%	95.6%	42%	0%
Cc1ccc(Nc2ccnc(Nc3ccc(C)c(F)c3)n2)cc1O.Cl [GW582868]	0%	0%	83%	47%	0%	0%	0%	0%	0%	29%
Cc1ccc(O)cc1Nc1ccnc2ccc(C(C)(C)C)cc12 [GW856805]	0%	8%	93.2%	38%	39%	0%	31%	0%	69%	13%
